Laboratory results as given in PubChem BioAssay (Tox21).
Results filed as inconclusive are left out. Calls of active or inactive are those of the source. Unless noted, calls follow the shape of the dose curve; as a rule, active = well fitted curve in the direction sought with a large enough effect in the repeat runs; inconclusive = weak or mixed curves; inactive = no such curve, though single readings can be large; an effect the other way counts as inactive or inconclusive.

Experiments:
[1] = biological target: Thyrotropin receptor (Homo sapiens) (UniProt P16473); assay: qHTS assay to identify small molecule agonists of the thyroid stimulating hormone receptor (TSHR) signaling pathway (AID 1224843; calls by dose curve; also: nearly all actives have a fitted effect of over 45% in size)
Procedure, shortened: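 Using 15 concentrations per compound in triplicate, cAMP production was monitored in TSHR-HEK293 cells after 30 min compound incubation at RT; HTRF reagents followed, with fluorescence intensity recorded after 1 h.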

[2] = qHTS assay to identify small molecule agonists of the hypoxia (HIF-1) signaling pathway - cell viability counter screen (AID 1224844; calls by dose curve; also: nearly all actives have a fitted effect of over 50% in size)
Procedure, shortened: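 CellTiter-Glo luminescence read-out, 30 min RT, taken in the same wells as the beta-lactamase HRE reporter assay; HRE-bla ME-180 cells, 0.5% dialyzed FBS, 17 hr compound treatment at 37C, 5% CO2.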

[3] = qHTS assay to identify small molecule agonists of H2AX (AID 1224845; active = well fitted activation curve with a large enough effect in the signal ratio in the repeat runs, not every such curve was filed as active; the % refers to the signal ratio)
Procedure, shortened: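 Wild-type CHO-K1 cells plated overnight, then exposed 3 hr at 37C to compounds at 15 concentrations (0.76% DMSO). Lysed, then HTRF anti-pH2AX(S139)-cryptate/anti-H2AX-d2 detection after 24 hr at room temperature; emissions 665 and 620 nm.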

[4] = qHTS assay to identify small molecule agonists of the hypoxia (HIF-1) signaling pathway (AID 1224846; active = well fitted activation curve with a large enough effect in the signal ratio in the repeat runs, not every such curve was filed as active; the % refers to the signal ratio)
Procedure, shortened: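 Beta-lactamase FRET read-out (CCF4-AM substrate) from ME-180 cells carrying an HRE-driven bla reporter, after 17 hrs compound exposure at 37C/5% CO2. Cells were seeded at 2,000 per well in 0.5% dialyzed FBS medium and preincubated 5 hrs.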

[5] = qHTS assay to identify small molecule agonists of H2AX - cell viability counter screen (AID 1224847; calls by dose curve; also: top concentration of the series differs between compounds; nearly all actives have a fitted effect of over 30% in size)
Procedure, shortened: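 Counter-screen for viability: CellTiter-Glo ATP luminescence read after 3 h compound treatment (15-point titration, 0.76% DMSO final) of CHO-K1 cells at 37C, with 30 min room-temperature reagent incubation.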

[6] = qHTS RealTime-Glo MT Cell Viability Assay in HepG2 cells - 24 hour (AID 1224867); also: nearly all actives have a fitted effect of over 50% in size
Procedure, shortened: (§1)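 Compound treatment began 5 h after plating HepG2 cells (600/well) with NanoLuc luciferase and prosubstrate. Plates stayed at 37 C for 40 h; luminescence was captured at six time points, 0 h through 40 h.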

[7] = qHTS RealTime-Glo MT Cell Viability Assay in HEK293 cells - 32 hour (AID 1224868); also: nearly all actives have a fitted effect of over 50% in size; also: potency is read from the fitted curve at half-maximal effect
Procedure, shortened: (§2)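 Quantitative high-throughput screen of the Tox21 10K library in HEK293: cells and RealTime-Glo reagents plated together, compound added at 5 h, luminescence monitored through 40 h at 37 C.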

[8] = A CellTox Green Cytotoxicity Assay to monitor cytotoxicity in HEK293 cells - 0 hour (AID 1224869); also: nearly all actives have a fitted effect of over 50% in size
Procedure, shortened: (§3)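 Read-out: fluorescence of a cell-impermeant cyanine dye staining DNA of dead cells, proportional to cytotoxicity. HEK293, 600 cells/well with reagent, compound (23 nL DMSO) added after 5 h; reads at 0, 8, 16, 24, 32, 40 h.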

[9] = qHTS RealTime-Glo MT Cell Viability Assay in HepG2 cells - 40 hour (AID 1224870); also: nearly all actives have a fitted effect of over 50% in size
Procedure, shortened: (§4)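 HepG2 cells mixed with RealTime-Glo MT reagents (NanoLuc plus cell-permeant prosubstrate) were seeded at 600 cells/well, incubated 5 h at 37 C/5% CO2, then pinned with compounds in DMSO; nonlytic luminescence tracked viability during 40 h treatment.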

[10] = A CellTox Green Cytotoxicity Assay to monitor cytotoxicity in HEK293 cells - 40 hour (AID 1224871); also: nearly all actives have a fitted effect of over 45% in size
Procedure, shortened: as §3

[11] = qHTS RealTime-Glo MT Cell Viability Assay in HEK293 cells - 16 hour (AID 1224872)
Procedure, shortened: as §2

[12] = qHTS RealTime-Glo MT Cell Viability Assay in HepG2 cells - 8 hour (AID 1224873); also: nearly all actives have a fitted effect of over 55% in size
Procedure, shortened: as §4

[13] = qHTS RealTime-Glo MT Cell Viability Assay in HEK293 cells - 40 hour (AID 1224874); settings: RealTime-Glo luminescence; max response: hits give low values; also: nearly all actives have a fitted effect of over 50% in size; also: potency is read from the fitted curve at half-maximal effect
Procedure, shortened: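 Luminescence readout at each listed time point; HEK293, 600 cells/well, RealTime-Glo MT reagent added with cells; compounds pinned (23 nL in DMSO) after 5 h at 37 C; continuous culture at 37 C.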

[14] = A CellTox Green Cytotoxicity Assay to monitor cytotoxicity in HEK293 cells - 24 hour (AID 1224875); also: nearly all actives have a fitted effect of over 45% in size
Procedure, shortened: as §3

[15] = A CellTox Green Cytotoxicity Assay to monitor cytotoxicity in HepG2 cells - 16 hour (AID 1224876); also: nearly all actives have a fitted effect of over 45% in size
Procedure, shortened: (§5)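 HepG2, 600 cells/well premixed w/ CellTox Green; 5 h settle, 37 C/5% CO2; pintool cpd add (DMSO); 37 C, 40 h; fluorescence read at 0, 8, 16, 24, 32, 40 h.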

[16] = qHTS RealTime-Glo MT Cell Viability Assay in HepG2 cells - 32 hour (AID 1224877); also: nearly all actives have a fitted effect of over 55% in size
Procedure, shortened: as §1

[17] = A CellTox Green Cytotoxicity Assay to monitor cytotoxicity in HepG2 cells - 24 hour (AID 1224878); also: nearly all actives have a fitted effect of over 45% in size
Procedure, shortened: as §5

[18] = A CellTox Green Cytotoxicity Assay to monitor cytotoxicity in HepG2 cells - 40 hour (AID 1224879); also: nearly all actives have a fitted effect of over 40% in size
Procedure, shortened: as §5

[19] = qHTS assay to identify small molecule antagonists of the estrogen related receptor (ERR) signaling pathway from Tox21 library (AID 1224848); also: nearly all actives have a fitted effect of over 50% in size
Procedure, shortened: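 Tox21 10K compounds in DMSO tested for ERR pathway antagonism in NTP's ERR cell line; 18 h, 37 C exposure; ONE-Glo luminescence.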

[20] = qHTS assay to identify small molecule agonists of the estrogen related receptor (ERR) signaling pathway from Tox21 library (AID 1224849; calls by dose curve; also: nearly all actives have a fitted effect of over 15% in size); settings: ERR reporter cell line, ONE-Glo luciferase, 18 h; at 92.4 µM (top of the series) unless noted
Procedure, shortened: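 Luminescence readout (ONE-Glo, 30 min RT) after 18 h compound exposure at 37 C of NTP-supplied ERR reporter cells; cells were plated 6 h before compound addition by pin tool.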
% is scaled to controls: 0 for no effect and ±100 for the full control effect.

Thyrotropin receptor (Homo sapiens), sequence (P16473 whole entry, looked up): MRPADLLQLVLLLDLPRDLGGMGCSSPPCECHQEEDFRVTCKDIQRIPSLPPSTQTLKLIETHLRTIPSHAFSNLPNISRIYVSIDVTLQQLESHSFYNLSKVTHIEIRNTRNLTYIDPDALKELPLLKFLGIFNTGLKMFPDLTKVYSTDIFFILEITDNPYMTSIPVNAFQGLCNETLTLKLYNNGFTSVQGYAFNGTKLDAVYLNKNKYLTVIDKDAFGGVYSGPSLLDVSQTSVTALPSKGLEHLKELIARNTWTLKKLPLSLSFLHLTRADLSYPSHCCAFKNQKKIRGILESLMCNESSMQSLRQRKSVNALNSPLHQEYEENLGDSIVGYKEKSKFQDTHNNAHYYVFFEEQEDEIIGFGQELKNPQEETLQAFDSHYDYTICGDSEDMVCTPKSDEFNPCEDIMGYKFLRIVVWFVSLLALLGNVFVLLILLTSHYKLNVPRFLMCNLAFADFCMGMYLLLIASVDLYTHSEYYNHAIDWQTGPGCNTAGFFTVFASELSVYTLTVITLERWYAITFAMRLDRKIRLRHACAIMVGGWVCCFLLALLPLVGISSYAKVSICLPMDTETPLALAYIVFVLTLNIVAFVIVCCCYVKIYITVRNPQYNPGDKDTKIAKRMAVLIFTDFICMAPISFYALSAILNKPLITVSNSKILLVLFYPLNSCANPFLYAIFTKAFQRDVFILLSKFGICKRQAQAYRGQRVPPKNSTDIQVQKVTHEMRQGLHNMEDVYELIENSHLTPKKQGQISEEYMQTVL

Cc1ccc(NC(=O)N(C)C)cc1NC(=O)N(C)C
inactive: Potency [1] | Potency [2] | Potency [3] | outcome [4] | Potency [5] | Potency [6] | Potency [7] | Potency [8] | Potency [9] | Potency [10] | Potency [11] | Potency [12] | max response [13] -1.73% | Potency [14] | Potency [15] | Potency [16] | Potency [17] | Potency [18]

CC(C)N(C)C
inactive: Potency [1] | Potency [2] | Potency [3] | outcome [4] | Potency [5] | Potency [6] | Potency [7] | Potency [8] | Potency [9] | Potency [10] | Potency [11] | Potency [12] | max response [13] 0.0453% | Potency [14] | Potency [15] | Potency [16] | Potency [17] | Potency [18]

N[C@@H](Cc1cc(I)c(O)c(I)c1)C(=O)O
inactive: Potency [1] | Potency [2] | Potency [3] | outcome [4] | Potency [5] | Potency [19] | activity change, positive = activation [20] 2.55% [at 42.5 µM] | Potency [6] | Potency [7] | Potency [8] | Potency [9] | Potency [10] | Potency [11] | Potency [12] | max response [13] 3.01% | Potency [14] | Potency [15] | Potency [16] | Potency [17]

CC(C)c1ccc(C#N)cc1
inactive: Potency [1] | Potency [2] | Potency [3] | outcome [4] | Potency [5] | Potency [19] | activity change, positive = activation [20] -9.84% | Potency [6] | Potency [8] | Potency [9] | Potency [10] | Potency [12] | Potency [14] | Potency [16]
active: Potency [7] 15.5 µM | Potency [13] 15.5 µM

Cc1ccc(Nc2c(F)cccc2Cl)c(CC(=O)O)c1
inactive: Potency [1] | Potency [2] | Potency [3] | outcome [4] | Potency [5] | Potency [19] | activity change, positive = activation [20] -14.1% [at 42.5 µM] | Potency [6] | Potency [7] | Potency [10] | Potency [11] | Potency [12] | max response [13] 5.05% | Potency [14] | Potency [15] | Potency [16] | Potency [17] | Potency [18]

COC1CCC=CO1 (stereo not drawn)
inactive: Potency [1] | Potency [2] | Potency [3] | outcome [4] | Potency [5] | Potency [19] | activity change, positive = activation [20] 5.99% | Potency [6] | Potency [7] | Potency [8] | Potency [9] | Potency [10] | Potency [11] | Potency [12] | max response [13] 9.69% | Potency [14] | Potency [16] | Potency [18]

O=[N+]([O-])c1ccc2ncccc2c1
inactive: Potency [1] | Potency [2] | Potency [3] | outcome [4] | Potency [5] | activity change, positive = activation [20] -20.1% | Potency [6] | Potency [7] | Potency [8] | Potency [10] | Potency [11] | Potency [12] | max response [13] 2.13% | Potency [14] | Potency [15] | Potency [16] | Potency [18]

CCCCCCC(O)CCOC(C)=O (stereo not drawn)
inactive: Potency [1] | Potency [2] | Potency [3] | outcome [4] | Potency [5] | Potency [19] | activity change, positive = activation [20] -0.596% [at 240 µM] | Potency [6] | Potency [7] | Potency [8] | Potency [9] | Potency [10] | Potency [11] | Potency [12] | max response [13] 0.328% | Potency [14] | Potency [15] | Potency [16] | Potency [17] | Potency [18]

C1=CCC2CC=CC2C1 (stereo not drawn)
inactive: Potency [1] | Potency [2] | Potency [3] | outcome [4] | Potency [5] | Potency [19] | activity change, positive = activation [20] 1.2% | Potency [6] | Potency [7] | Potency [8] | Potency [9] | Potency [10] | Potency [11] | Potency [12] | max response [13] 16.8% | Potency [14] | Potency [15] | Potency [16] | Potency [17] | Potency [18]

CNCc1ccc(NC(=O)c2c[nH]c3c2C(=O)CCC3)cc1
inactive: Potency [1] | Potency [2] | Potency [3] | outcome [4] | Potency [5] | Potency [19] | activity change, positive = activation [20] -17.3% | Potency [6] | Potency [9] | Potency [10] | Potency [12] | Potency [14] | Potency [16] | Potency [17] | Potency [18]

COC(=O)CC(C(C)=O)C(=O)OC (stereo not drawn)
inactive: Potency [1] | Potency [2] | Potency [3] | outcome [4] | Potency [5] | Potency [6] | Potency [7] | Potency [8] | Potency [9] | Potency [10] | Potency [11] | Potency [12] | max response [13] 9.23% | Potency [14] | Potency [15] | Potency [16] | Potency [17] | Potency [18]

CCCCOCCOC(=O)c1cccnc1
inactive: Potency [1] | Potency [2] | Potency [3] | outcome [4] | Potency [5] | Potency [6] | Potency [7] | Potency [8] | Potency [9] | Potency [10] | Potency [11] | Potency [12] | max response [13] 0.954% | Potency [14] | Potency [16] | Potency [17] | Potency [18]

BrC(Br)C(Br)Br
inactive: Potency [1] | Potency [2] | Potency [3] | outcome [4] | Potency [5] | Potency [6] | Potency [7] | Potency [8] | Potency [9] | Potency [10] | Potency [11] | Potency [12] | max response [13] -12.1% | Potency [14] | Potency [15] | Potency [16] | Potency [17] | Potency [18]

FC(F)(F)C(F)(F)C(F)(F)C(F)(F)CCI
inactive: Potency [1] | Potency [2] | Potency [3] | outcome [4] | Potency [5] | Potency [6] | Potency [7] | Potency [8] | Potency [9] | Potency [11] | Potency [12] | max response [13] -4.67% | Potency [14] | Potency [15] | Potency [16] | Potency [18]
